What is called inhibition is the relative decrease from the control value, in per cent.

Among all 220,000 compounds or so, about 930 (0.42%) were called active. The sample holds actives, similar compounds and a random draw of the others, so the mix is not that of the screen. No stated cut-off is given here; in the data, active means inhibition above about 50%; inactive means the rest.

Glycoprotein 42 (Epstein-Barr virus (strain AG876)), sequence (Q1HVG2 whole entry, looked up): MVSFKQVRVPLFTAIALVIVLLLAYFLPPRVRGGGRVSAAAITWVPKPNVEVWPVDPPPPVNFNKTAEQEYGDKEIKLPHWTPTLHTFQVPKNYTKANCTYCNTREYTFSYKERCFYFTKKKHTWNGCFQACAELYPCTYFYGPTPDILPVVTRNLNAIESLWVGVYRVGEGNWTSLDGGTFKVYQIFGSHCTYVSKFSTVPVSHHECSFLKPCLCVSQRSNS

The assay addresses Glycoprotein 42 (Epstein-Barr virus (strain AG876)) (UniProt Q1HVG2). Put plainly: EBV glycoprotein 42 binding blockers – biochemical, uHTS, fluorescence polarization, primary screen (AID 1085). The note with it: Fluorescence polarization binding assay, mP read-out; active compounds read high; tested at 21.74 µM. (Fluorescence polarisation rises when a labelled molecule tumbles more slowly, as on binding a larger partner.)
Consider `Cc1cc(F)ccc1S(=O)(=O)Nc1ncnc2scc(-c3ccc(F)cc3)c12`, for which the inhibition was 9.65% (inactive). Turning to `CNc1nc2c(C)cccn2c(=O)c1C=Nc1ccc(OC)cc1`, the inhibition is -10.2% (inactive). Then `COc1ccccc1NC(=O)C[n+]1ccccc1`, with -3.15% (inactive). On to `CCN(CC)c1ccc2c(Nc3ccccc3)c(C=O)c(=O)oc2c1`, for which the inhibition was -27.9% (inactive). In the case of `CCOC(=O)c1sc(=S)n(-c2cccc(OC)c2)c1N`, the inhibition was -17.2% (inactive). Take `COc1cc(/C=C(\C#N)c2nc3c(s2)CC(C)CC3)ccc1O` (stereo not drawn): the inhibition was -29.5% (inactive).

For the molecule `O=C(NCCN1C(=O)S/C(=C\c2cccnc2)C1=O)c1ccc(S(=O)(=O)N2CCCC2)cc1`, the inhibition was -22.6% (inactive). In the case of `COc1cc(C(F)(F)F)nc2c(Br)c(C(C)(C)C)nn12`, the inhibition is -5.73% (inactive). As to `COc1ccc(/C=N/n2c(C)cc(C)cc2=O)cc1`, the inhibition is 1.02% (inactive). Take `O=C(NCc1ccc2c(c1)OCO2)c1ccc2c(c1)C(=O)N(CC1CCCO1)C2=O` (stereo not drawn): the inhibition was -19.8% (inactive). In the case of `CCOC(=O)/C(C#N)=C/c1ccc(N2CCCCC2)cc1`, the inhibition is -25.7% (inactive). For `O=C(Nc1nnc(Cc2ccc(Cl)cc2)s1)c1cccnc1`, the inhibition was -5.07% (inactive). In the case of `CC(=O)c1ccccc1NC(=O)CC1(CC(=O)O)CCCCC1`, the inhibition was -14.7% (inactive). Regarding `CCn1c(COc2ccccc2)nnc1SCC(=O)NCc1ccco1`, the inhibition was 2.39% (inactive). For `COC(=O)CCCC1=CC2=CC(=O)C(C)(OC(=O)c3cccs3)C(=O)C2=CN1CC1CC1` (stereo not drawn), the inhibition is 0.53% (inactive). Turning to `CSCC[C@H](NC(=O)NC1CCCC1)C(=O)O`, the inhibition is -16.3% (inactive). Take `CN(C(=O)COC(=O)c1cc(-c2ccco2)nc2ccccc12)C1CCS(=O)(=O)C1` (stereo not drawn): the inhibition was 95.4% (active).

As for `Cc1ccc(S(=O)(=O)C(C#N)c2nc3ccccc3nc2N2CCCC2)cc1C` (stereo not drawn), the inhibition was 69.2% (active). As to `COc1cccc(N(CC(=O)NCCSc2ccccn2)S(C)(=O)=O)c1`, the inhibition was -23.3% (inactive).

In the case of `COc1ccc(Cc2nnc(NC(=O)Cc3cccs3)s2)cc1`, the inhibition is 73.9% (active). With `O=C(Nc1ccnc(-c2ccncc2)n1)c1cccs1`, the inhibition was -5.75% (inactive). For the molecule `O=C(COc1ccc(/C=N/NC(=O)c2ccc(O)cc2)cc1)Nc1ccc([N+](=O)[O-])cc1`, the inhibition is 77.5% (active). In the case of `Cc1ccc(-c2nc(SCC(=O)Nc3ccccc3OC(F)F)c3c(C)c(C(=O)O)sc3n2)cc1`, the inhibition is 92.6% (active). On to `CCCC[C@@H]1CN=C(N)N1CCc1cc(C(F)(F)F)cc(C(F)(F)F)c1`, for which the inhibition was -11.3% (inactive).

For `COC(=O)CCCC1=CC2=CC(=O)C(C)(OC(=O)c3cccs3)C(=O)C2=CN1CC(C)C` (stereo not drawn), the inhibition was 2.99% (inactive). Turning to `CC1CN(S(=O)(=O)c2ccc(C(=O)Nc3sccc3C(N)=O)cc2)CC(C)O1` (stereo not drawn), the inhibition is 6.08% (inactive).

`CCOC(=O)Nc1ccccc1N1C(=O)c2ccccc2C1=O`: the inhibition was -16.9% (inactive).

Consider `COCCOC(=O)c1sc(=S)n(CCOC)c1N`, for which the inhibition is 85.3% (active). Regarding `O=C(C1=C(O)C(=O)N(Cc2ccccc2)C1c1ccco1)c1ccco1` (stereo not drawn), the inhibition was -8.71% (inactive). For the molecule `O=c1[nH]c2c(c(=O)n1Cc1ccccc1)CCC2`, the inhibition is -9.97% (inactive). In the case of `O=C(Nc1cccnc1)c1ccc(Cl)c([N+](=O)[O-])c1`, the inhibition was -3.95% (inactive). The result for `CC(C)(C)c1ccc(/C=C/C(=O)Nc2ncccn2)cc1` reads -8.99% (inactive); that for `Cc1cs/c(=N\N=C\c2ccc(O)cc2)n1Cc1ccco1`, 8.07% (inactive). With `CCOC(=O)N1CC=C2C(C#N)=C(N)C(C#N)(C#N)[C@H](c3cccs3)[C@H]2C1`, the inhibition is 6.62% (inactive). With `CCNc1nc(N)nc(-c2cc(Cl)ccc2OC)n1`, the inhibition is -10.6% (inactive). The result for `Nc1ccc2nc3c(=O)[nH]c(=S)[nH]c3nc2c1` reads 158% (active); that for `C(=N\N1CCN(c2ccccn2)CC1)/C1=C(N2CCOCC2)C(=C/c2ccccc2)/CC1`, 22.4% (inactive). Take `CC(=O)Nc1ccc(NC(=O)c2sc3nc4c(c(-c5ccc(C)cc5)c3c2N)CCC4)cc1`: the inhibition is -13.2% (inactive). The result for `O=S(=O)(Cc1cc(Sc2ccccc2)nc(-c2ccccc2)n1)c1ccccc1` reads 3.74% (inactive); that for `CN1CCN(CCCCOc2ccccc2-c2ccccc2)CC1`, -24.1% (inactive). For `CC(C)CCN1CCN(C/C=C/c2ccco2)CC1CCO` (stereo not drawn), the inhibition was 0.69% (inactive). For `CNC(=O)c1ccsc1NC(=O)c1ccc(S(=O)(=O)N2CCc3ccccc32)cc1`, the inhibition is 0.14% (inactive). For the molecule `CCN(c1ccc(NC(=O)COC(=O)CCc2nc3ccccc3n2-c2ccccc2)cc1)C(C)C`, the inhibition was -13% (inactive). Then `Cc1ccc(C(=O)NNc2ncnc3ccccc23)cc1`, with -1.4% (inactive); and `C[C@@H](NC(=O)OC(C)(C)C)c1nnc(S(=O)(=O)Cc2ccccc2)o1`, with 0.97% (inactive). The result for `Cc1nn(-c2cc(Cl)ccc2N)c(=O)c2ccccc12` reads -22.9% (inactive); that for `O=C(O)COc1ccc(-c2nccc(-c3cccs3)n2)cc1`, 50.4% (active). With `Cc1c(-c2cccc(Cl)c2)nc2ccccc2c1C(=O)OCC(=O)N(C)C1CCS(=O)(=O)C1` (stereo not drawn), the inhibition was 27.8% (inactive). Turning to `C=CCn1c(SCC(=O)Nc2nc3ccccc3s2)nnc1-c1ccccc1O`, the inhibition was -0.36% (inactive). For the molecule `O=C(Nc1cn(-c2ccccc2)nc1-c1ccccc1)c1ccccc1`, the inhibition is -10.3% (inactive). Take `CC(C)OC(=O)CN1C(=O)C(=O)c2ccccc21`: the inhibition was -5.73% (inactive). Regarding `CN(C)c1ccc(Nc2c3c4c(cccc4n(C)c2=O)C(=O)c2ccccc2-3)cc1`, the inhibition was 51.7% (active).

`Cc1ccc(-c2nnc(SCC(=O)N/N=C/c3cccs3)n2-c2ccc(C)cc2)cc1`: the inhibition was -4.61% (inactive). As to `O=C(Oc1c(-c2ccco2)oc2ccccc2c1=O)c1cccnc1`, the inhibition was -4.14% (inactive).

Consider `CN(c1ccccc1)S(=O)(=O)c1cccc(NC(=O)Cc2c(F)cccc2Cl)c1`, for which the inhibition is 13.1% (inactive). The result for `C=CCNc1cnn(-c2ccc(C)cc2)c(=O)c1Cl` reads 15.2% (inactive); that for `COc1ccc(Cc2n[nH]c(=S)n2NC(=O)Nc2ccc(C)cc2)cc1`, -9.72% (inactive). As to `CC(=O)Nc1cccc(Oc2cc(C#N)c(C#N)cc2N2CCOCC2)c1`, the inhibition was -5.04% (inactive). Take `Cn1cnc([N+](=O)[O-])c1Sc1ccccc1`: the inhibition was -26% (inactive). Take `O=C(N/N=C/c1ccc([N+](=O)[O-])cc1)c1c[nH]c2ccccc12`: the inhibition is -12.7% (inactive). In the case of `Cc1ccccc1N1C(=O)C(Oc2ccc(Cl)cc2)C1CNCC1CCCO1` (stereo not drawn), the inhibition was -2.06% (inactive). Regarding `COC(=O)CSc1nccc(-c2cccs2)n1`, the inhibition was -13.3% (inactive). Regarding `O=C(N/N=C/c1ccc(Cl)cc1)c1nc2ccc([N+](=O)[O-])cc2c(=O)[nH]1`, the inhibition was 78.6% (active). For `Cc1oc2c(c1C(=O)N1CCOCC1)C(=O)c1ccccc1C2=O`, the inhibition is -10.1% (inactive). Then `COc1ccc(-n2cnnc2SCC(=O)Nc2cccc([N+](=O)[O-])c2)cc1`, with 6.38% (inactive); and `Cc1cc(C(=O)N/N=C/c2ccc(N3CCOCC3)cc2)c(C)o1`, with -16.3% (inactive).

As for `CC(=O)NNC1=Nc2ccccc2N(C)C(C)C1` (stereo not drawn), the inhibition is -1.65% (inactive). Turning to `CC(=O)Nc1ccc(NS(=O)(=O)c2cc(C)sc2C)cc1`, the inhibition is 15.2% (inactive).

Consider `COC(=O)CCCC1=CC2=CC(=O)C(C)(OC(=O)c3cccs3)C(=O)C2=CN1c1cccc(C#N)c1` (stereo not drawn), for which the inhibition was 78% (active).

For `COCCn1c(Cc2cccn2C)nnc1SCC(=O)Nc1nccs1`, the inhibition is 0.89% (inactive). `CCCNc1c(N)c(=O)c1=O`: the inhibition was 2.64% (inactive). Then `CC(=O)c1ccc(-c2ccc(Cn3c(C)nc4cc(N)c(C)nc43)cc2)cc1`, with 2.98% (inactive). Consider `Brc1ccc(-c2csc(N/N=C/c3cccnc3)n2)cc1`, for which the inhibition was 2.77% (inactive). Turning to `O=C(NC1CC1)C1=C[C@H](c2c[nH]c3ccccc23)C[C@H](OCc2ccc(CO)cc2)O1`, the inhibition is -3.29% (inactive). Take `O=C1c2cccc3c([N+](=O)[O-])ccc(c23)C(=O)N1CC1CCCO1` (stereo not drawn): the inhibition is 64.2% (active). Take `O=C(/C=C/Nc1ccc(S(=O)(=O)Nc2cnc3ccccc3n2)cc1)c1cccnc1`: the inhibition was 0.92% (inactive).

As for `N#C/C(=C\C1=C(N2CCOCC2)C(=C\c2ccccc2)/CC1)C(=O)Nc1ccccc1F`, the inhibition is 154% (active).

On to `CC1CCCN(S(=O)(=O)c2ccc(N(C(=O)c3cnccn3)C(C(=O)NC3CCCCC3)c3cccs3)cc2)C1` (stereo not drawn), for which the inhibition is -17.8% (inactive).

As for `Cc1cc(-c2nc(C)c(-c3nnc(SCC(=O)Nc4ccccc4)n3C)s2)no1`, the inhibition was -5.93% (inactive). Then `COc1cc(N2C(=O)CC3(CCCC3)CC2=O)cc(OC)c1OC`, with -4.54% (inactive). With `COc1ccc(/C(O)=C2/C(=O)C(=O)N(CC3CCCO3)C2c2ccc(OC)c(OC)c2)cc1` (stereo not drawn), the inhibition is -16.4% (inactive). Consider `CN1CCc2nc(SC(C(=O)O)c3ccccc3)c(C#N)c(-c3cccs3)c2C1` (stereo not drawn), for which the inhibition is 6.93% (inactive). Turning to `Oc1c(Cl)cc(Cl)c(Cl)c1Cc1c(O)c(Cl)cc(Cl)c1Cl`, the inhibition is 59.7% (active). Take `Cc1cccc2cc3c(N)c(C(=O)N4CCCc5ccccc54)sc3nc12`: the inhibition was 88.5% (active). As for `Cc1ccc(C(=O)COC(=O)CCCC(=O)NC2CCCCC2)cc1[N+](=O)[O-]`, the inhibition is 4.86% (inactive). On to `Cc1cc(C)n2nc(C(=O)N3CCN(Cc4ccc5c(c4)OCO5)CC3)nc2n1`, for which the inhibition was -5.29% (inactive).

In the case of `CC(C)(C)NC(=O)CSC(=Nc1ccccc1F)NC#N`, the inhibition is 4.3% (inactive). Turning to `CCOC(=O)C1=C(N)N(c2ccc(C)cc2)C2=C(C(=O)CCC2)C1c1cccs1` (stereo not drawn), the inhibition was -16.1% (inactive).

Values taken from PubChem BioAssay AID1085 (Emory University Molecular Libraries Screening Center, 2008).
